Common to all, as to assay: NCI-60 one-dose screen, 48 h (100 = growth as untreated, 0 = no growth, -100 = all killed)
What all share (settings): 10 µM unless noted

Test [1] concerns SK-MEL-2 melanoma.
Test [2] concerns EKVX NSCLC.
For test [3], the system named is SN12C renal.
In test [4] the test system is UO-31 renal.
Test [5] concerns TK-10 renal.
Test [6] has as its system ACHN renal.
Test [7] concerns A498 renal.
In test [8] the test system is CCRF-CEM leukemia.
Test [9] deals with MOLT-4 leukemia.
Test [10] relates to SR leukemia.
Test [11] concerns RPMI-8226 leukemia.
Test [12] concerns OVCAR-8 ovarian.
Test [13] deals with OVCAR-5 ovarian.
Test [14] concerns OVCAR-4 ovarian.
In test [15] the test system is SK-OV-3 ovarian.
Test [16] relates to IGROV1 ovarian.
The subject of test [17] is OVCAR-3 ovarian.
In test [18] the test system is HS 578T breast.
In test [19] the test system is NCI/ADR-RES ovarian.

About 83,000 compounds went through this panel and 20% of them were active in at least one assay; those are over-represented in the sample as a whole.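 Activity criterion: percent growth below 10, measured after cells in 96-well plates were exposed to a single compound concentration for 48 hours.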 A number with no mark means an inactive call. Calls of active or inactive are those of the source.

This is an account of results in PubChem BioAssay (NCI).

As for `CCNc1cc(S(=O)(=O)O)ccc1C`, the growth is 100% in test [1]; 101% in test [2]; 99.8% in test [3]; 101% in test [4]; 101% in [5]; 113% in test [6]. Besides, the growth in [7] was 102%; in test [8] it was 89.7%; in test [9], 92.3%; in [10], 113%; in test [11], 98%; in [12], 97.3%. Also, the growth was 106% in [13]; 110% in [14]; 92.4% in test [15]; 106% in [16]; 116% in test [17]; 104% in test [18]. In test [19], the growth is 102%.
As for `COc1cc2ncnc(Oc3ccc(NC(=O)Nc4ccc(C5(C#N)CCCC5)cc4)c4ccccc34)c2cc1OC`, the growth in test [1] was 80.9%; in [2], 57.7%; in [3] it was 21.3%; in test [4], 55.8%; in test [5], 24.1%; in test [6], 29.3%. The growth in [7] is 82.4%; in test [8] it was 77.5%; in test [9], 60.9%; in [10] it was 70.3%; in test [11], 58.8%; in test [12], 0.585% (active). The growth is 81% in test [13]; -1.26% (active) in [14]; 40.7% in test [15]; 40% in test [16]; 52% in test [17]; 29.6% in test [18]. In [19], the growth is 72.2%.
As for `CCCCCn1ncc(-c2c(O)c(O)cc3c(O)c(-c4c(C)cc5c(-c6cnn(CCCCC)n6)c(O)c(O)cc5c4O)c(C)cc23)n1`, the growth in test [1] was 3.71% (active); in [2], 9.87% (active); in [3], 18.6%; in [4], -49.5% (active); in [5] it was 10.2%; in [6] it was 6.56% (active). The growth in test [7] is 53%; in [8] it was 1.09% (active); in test [9] it was 6.44% (active); in test [10] it was -29.1% (active); in [11], 0.346% (active); in test [12], 8.04% (active). Further, the growth was 32.3% in [13]; 34.6% in [14]; -0.985% (active) in test [15]; 13.2% in test [16]; 8.42% (active) in test [17]; 31% in test [18]. Moreover, the growth in [19] is 2.37% (active).
Turning to `COc1ccc(/C=C/C(=O)/C=C(/C=C/c2ccc(OC)c(OC)c2OC)OB(F)F)c(OC)c1OC`, the growth in test [1] is 76%; in [2], 65.8%; in test [3], 20.6%; in [4], 16.8%; in test [5], 35.6%; in test [6], -16.4% (active). The growth was 95.1% in test [7]; -2.62% (active) in [8]; 3.43% (active) in test [9]; 0.627% (active) in test [10]; 2.74% (active) in test [11]; 10% in [12]. The growth in test [13] was 62.9%; in test [14] it was 47.4%; in test [15], 76.8%; in test [16], 26.3%; in test [17] it was 5.1% (active); in test [18], 23.6%. In test [19], the growth is 32.5%.
`COC(=O)CCCNS(=O)(=O)c1cc(C(=O)Nc2ccc(NC(=O)c3cc(S(=O)(=O)NCCCC(=O)OC)c(O)c(O)c3O)cc2)c(O)c(O)c1O`: the growth in test [1] was 98.6%; in test [2] it was 84.3%; in test [3] it was 85.3%; in test [4], 82.9%; in test [5] it was 94.9%; in test [6] it was 109%. Moreover, the growth in test [7] is 104%; in test [8], 58.6%; in test [9], 87.6%; in [10], 70.4%; in [11], 96%; in test [12] it was 73.6%. For the same molecule, the growth in [13] is 107%; in [14], 98.3%; in test [15] it was 83.8%; in [16] it was 100%; in [17] it was 102%; in [18] it was 100%. Further, in test [19], the growth was 94.2%.
In the case of `C=C1C(=O)O[C@H]2[C@H]1CC/C(COC(=O)c1ccc(Br)cc1)=C\CC[C@@]1(C)O[C@@H]21`, the growth in test [1] is -24.5% (active); in [2], -41.3% (active); in test [3], -22% (active); in test [4], -89.8% (active); in test [5], 8.28% (active); in test [6], -93.4% (active). The growth in test [7] was 100%; in test [8], -17.5% (active); in [9], -27.2% (active); in test [10], -27.5% (active); in test [11] it was -44.5% (active); in test [12], -36.6% (active). The growth is 1.16% (active) in [13]; -14.3% (active) in test [14]; 111% in test [15]; -57.6% (active) in test [16]; -81.2% (active) in test [17]; 17.8% in test [18]. Moreover, the growth in [19] was 24.7%.
For `C/C(=N/NC(=O)Cn1c2ccccc2c2ccncc21)c1cccs1`, the growth in [1] was 96.6%; in test [2], 103%; in [3] it was 104%; in [4] it was 94.5%; in test [5], 127%; in test [6] it was 103%. Moreover, the growth in test [7] is 86.5%; in test [8], 91.1%; in test [9], 83.1%; in [10], 83.3%; in [11] it was 87.4%; in test [12], 92.8%. The growth in test [13] is 112%; in [14], 99.8%; in test [15] it was 102%; in [16], 90.6%; in [17], 103%; in test [18], 91.1%. Further, in [19], the growth was 101%.
On to `CC(C)(C)OC(=O)N1CC(Cn2cc(C(F)(F)F)c3c(Cl)ncnc32)C1`, for which the growth was -77.4% (active) in test [1]; 50.3% in [2]; -25.4% (active) in [3]; -95.1% (active) in [4]; 115% in [5]; 73.5% in test [6]. The growth in [7] was 34.2%; in test [8], -26.6% (active); in test [9], -37.5% (active); in test [10], -60.9% (active); in test [11], -48.4% (active); in test [12], -72.4% (active). Besides, the growth in [13] was 112%; in test [14], 81.6%; in test [15], -24.4% (active); in [16], -79.1% (active); in test [17], -49.9% (active); in test [18], -9.74% (active). Moreover, the growth in test [19] is 77.7%.
